An excerpt weighted towards active compounds, which were near 3.3% of everything screened.
NS1 inh – inhibitors of influenza NS1 protein function. Potency, µM (top dose mostly 46.1 µM), without a hit: top-dose activity, positive = more growth. actives 0.4% (n = 270,000). AID 2326; calls by dose curve; also: actives are rising curves; nearly all actives have a fitted effect of over 50% in size
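Growth recovery, yeast-based: influenza A NS1 expressed in S. cerevisiae causes slow growth, and suppressors are detected by OD600. The parent strain without NS1 is used as positive control.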
Sm TGR inh – blocks Schistosoma mansoni thioredoxin glutathione reductase; Potency, µM (top dose mostly 114 µM), for the others: at the highest dose activity change, negative = inhibition, hits mostly inhibitors; actives 3% (n = 360,000); Q962Y6; purified TGR, DTNB reduction, TNB absorbance 405 nm; also: % is scaled to controls: 0 for no effect and ±100 for the full control effect; nearly all actives have a fitted effect of over 60% in size
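Kinetic colorimetric format: TGR-catalysed, NADPH-driven DTNB reduction monitored via TNB absorbance. Enzyme dispensed at 20 nM; compound exposure 15 min at room temperature before reaction start.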
SARS PLpro yeast – SARS-CoV PLP inhibition in yeast | S. cerevisiae expressing SARS-CoV PLpro, growth rescue | Potency, µM (series often up to 32.9 µM), for the others: at the highest dose activity, positive = growth rescue, most hits filed as activators | AID 485353 | actives 0.19% (n = 330,000); calls by dose curve; also: 0% is about no effect; nearly all actives have a fitted effect of over 55% in size
RE007 growth inh – less growth of the S. pombe RE007 Vpr strain; S. pombe RE007 Vpr strain, BacTiter-Glo ATP luminescence, 24 h; Potency, µM (titrated, usually from 92.2 µM), inactives show at the top dose activity change, negative = less growth, hits mostly inhibitors; actives 0.21% (n = 360,000); AID 651644; active = well fitted falling curve with a large enough effect; inconclusive = small, poorly fitted or top-dose-only effect; inactive = no such curve, though single readings can be large or run the other way; also: % is scaled to controls: 0 for no effect and ±100 for the full control effect; nearly all actives have a fitted effect of over 50% in size
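Fission yeast RE007 carrying one integrated HIV-1 vpr copy, seeded at OD 0.01 in PMG+AL medium with 23 nL pinned compound. Grown 24 h at 30 degrees; viability read by BacTiter-Glo luminescence after 5 min.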
LmPK inh – LmPK (Leishmania mexicana) enzyme inhibition. Q27686. Potency, µM (top dose mostly 57.5 µM), for the others: top-dose activity change, negative = inhibition, hits mostly inhibitors. purified LmPK, Kinase-Glo ATP luminescence, 1 h. actives 0.37% (n = 290,000); also: % is scaled to controls: 0 for no effect and ±100 for the full control effect
Target sequence (Q27686 whole entry, looked up): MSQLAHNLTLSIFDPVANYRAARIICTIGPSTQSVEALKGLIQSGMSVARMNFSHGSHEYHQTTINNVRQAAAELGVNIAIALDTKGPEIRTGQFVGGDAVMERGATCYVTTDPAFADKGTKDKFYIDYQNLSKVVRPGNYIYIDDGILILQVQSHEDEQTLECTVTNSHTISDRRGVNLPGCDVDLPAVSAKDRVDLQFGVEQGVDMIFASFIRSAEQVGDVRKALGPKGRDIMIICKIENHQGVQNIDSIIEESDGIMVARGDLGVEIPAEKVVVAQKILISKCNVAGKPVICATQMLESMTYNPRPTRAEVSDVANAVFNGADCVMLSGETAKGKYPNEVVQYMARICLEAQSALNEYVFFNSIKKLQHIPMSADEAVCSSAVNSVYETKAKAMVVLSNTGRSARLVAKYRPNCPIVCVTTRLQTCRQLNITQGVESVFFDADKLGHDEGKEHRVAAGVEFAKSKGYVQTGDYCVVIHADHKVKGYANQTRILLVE
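ATP generated from ADP (0.1 mM) and PEP (0.5 mM) by 0.1 nM LmPK over 1 h at room temperature (pH 7.2 imidazole buffer) was detected by coupled luciferase luminescence. Values were normalized to uninhibited and no-enzyme wells.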
Tb PYK inh – T. brucei pyruvate kinase inhibition. Q57TT1. TbPYK enzyme, Kinase-Glo Plus ATP luminescence, 45 min. Potency, µM (doses to about 76.8 µM), for the others: at the top dose activity, negative = inhibition, hits mostly inhibitors. actives 0.12% (n = 410,000). AID 624173; also: % is scaled to controls: 0 for no effect and ±100 for the full control effect; nearly all actives have a fitted effect of over 50% in size
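Readout: single end-point luminescence (Kinase-Glo Plus, 10 min). Reaction conditions were TbPYK/substrate plus 130 uM ADP, 45 min at RT, pH 7.2 TEA buffer. No-enzyme wells served as controls, and data were normalized before concentration-response fitting.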
Starred values were filed as active, the others as inactive; ? = inconclusive; nt = no result shown; [ ] = remark or other dose. Unless noted, calls follow the shape of the dose curve; as a rule, active = well fitted curve in the direction sought with a large enough effect; inconclusive = small, poorly fitted or top-dose-only effect, or another doubt; inactive = no such curve, though single readings can be large; an effect the other way counts as inactive or inconclusive. Potency is read from the fitted curve at half-maximal effect.

SMILES	NS1 inh	Sm TGR inh	SARS PLpro yeast	RE007 growth inh	LmPK inh	Tb PYK inh
Cc1cc(C)nc(OC(=O)c2ccc(Cl)cc2Cl)n1	2%	22µM*	0%	nt	-1%	nt
CCc1ccc(-c2nc(CS(=O)CC(=O)NCCc3ccc(C)cc3)c(C)o2)cc1 (stereo not drawn)	nt	22µM*	nt	nt	nt	4%
NC1=N[C@H](c2ccc(Cl)cc2)N(c2ccc(S(=O)(=O)Nc3ncccn3)cc2)C(N)=N1	0%	nt	nt	nt	nt	nt
Cc1ccc2c(c1)c1ccc3c(c1n2C)C(=O)C=CC3=O	-67%	2.5µM*	-6%	-9%	?	?
CN1\C(=C/C=C/C=C/C=[N+](C)C)C(C)(C)c2ccccc21	nt	1%	-9%	?	10µM*	?
CC1Cc2ccccc2N1C(=S)Nc1cccc(S(=O)(=O)N(C)C)c1 (stereo not drawn)	-2%	50µM*	-1%	-19%	0%	-4%
COc1ccc(/C=C2\Oc3cc(OCC(N)=O)ccc3C2=O)cc1OC	2%	-3%	-3%	0%	5%	4%
O=C(O)c1cccc(NC(=S)NC(=O)c2ccc(-c3ccc(Cl)cc3)o2)c1	nt	20µM*	1%	-13%	2%	-8%
Cc1cc(-c2ccc(S(=O)(=O)Nc3cc(Cl)ccc3C)s2)on1	nt	3%	nt	nt	nt	-6%[15.4 µM]
Cc1ccc(C(=O)O)cc1N1C(=O)c2cccc3c([N+](=O)[O-])ccc(c23)C1=O	7%	14µM*	1%	2%	14%	-17%
COc1cccc(/C=N/Nc2nc3ccccc3n3cnnc23)c1	3%	-7%	-4%	14%	4%	-1%
COc1ccc2cc(CN(Cc3cccs3)Cc3nnnn3Cc3ccccc3)c(=O)[nH]c2c1	28%	3%	-7%	-2%	0%	-1%
Cc1ccc(C2=NN(S(C)(=O)=O)C(c3cccs3)C2)cc1 (stereo not drawn)	1%	-21%	1%	-28%	-24%	-9%
C#CCNc1c2c(nc3ncnn13)CC(C)CC2 (stereo not drawn)	-2%	22µM*	-1%	13%	-6%	-2%
COc1ccccc1NC(=O)c1c(N=Cc2c(O)ccc3ccccc23)cnn1C	0%	50µM*	1%	-12%	5%	2%
COc1ccccc1-c1cc(C(F)(F)F)nc(S(=O)(=O)CCCC(=O)N2CCCCC2C)n1 (stereo not drawn)	-43%	22µM*	-2%	-16%	2%	-3%
CCOC(=O)C1=C(O)/C(=C\c2ccc(CNS(=O)(=O)c3ccc(Br)cc3)o2)N=C1C	5%	40µM*	29%	nt	1%	-23%
CSc1ccc(CCNC(=O)c2c(C)nn(-c3ccc(F)cc3)c2-n2cccc2)cc1	nt	4%	nt	nt	nt	1%
CN1CCN(CC(=O)N2N=C(c3cccs3)CC2c2ccco2)CC1 (stereo not drawn)	25%	3%	-2%	-1%	2%	1%
CN(C)CCC(=O)[C@@]1(O)CC[C@H]2[C@H]3CC=C4C[C@@H](O)CC[C@]4(C)[C@H]3CC[C@]21C	-15%	nt	nt	nt	nt	nt
O=C(Nc1ccc2oc(-c3ccncc3)nc2c1)c1ccco1	-44%	35µM*	-25%	-4%	0%	-11%
COc1ccc(C(=O)[C@H]2[C@H]3C(=O)N(c4ccc(C)cc4)C(=O)[C@H]3C3C=CC=NN32)cc1 (stereo partly drawn)	14%	40µM*	2%	-5%	7%	-1%
CC(C)C[C@H]1C(=O)N2CCC[C@H]2[C@]2(O)O[C@](NC(=O)[C@@H]3C=C4c5cccc6[nH]cc(c56)C[C@H]4N(C)C3)(C(C)C)C(=O)N12	nt	5.6µM*	nt	2%	nt	-3%
O=C(Nc1ccc(NC(=S)NC(=O)c2ccco2)cc1)c1ccc(Br)cc1	nt	nt	nt	-17%	nt	-17%
Cc1cc(C(F)(F)F)nn1-c1nc(-c2ccccc2)cc(C(F)(F)F)n1	nt	8%	nt	nt	nt	3%
SMILES	NS1 inh	Sm TGR inh	SARS PLpro yeast	RE007 growth inh	LmPK inh	Tb PYK inh
COC(=O)C1(Cc2cc(-c3ccc([N+](=O)[O-])cc3)no2)CCN(C(=O)OC(C)(C)C)CC1	nt	20µM*	0%	-1%	nt	0%
O=[N+]([O-])c1ccc(Sc2nccn2Cc2ccccc2)c([N+](=O)[O-])c1	-13%	28µM*	-9%	-3%	11%	-2%
CCOC(=O)N1CC=C2C(C#N)=C(N)C(C#N)(C#N)[C@H](c3ccsc3)[C@H]2C1	-8%	?	9%	-10%	-2%	-1%
COc1ccccc1/C=C/C(=O)NCC(=O)N/N=C/c1ccccc1	nt	-2%	-5%	4%	5%	0%
Cc1ccc(NC(=O)C2Cc3ccccc3CN2C(=O)c2ccco2)cc1S(=O)(=O)N(C)C (stereo not drawn)	-6%	40µM*	-3%	-18%	2%	1%
Cc1ccc(CN(C)C(=O)c2ccccc2NC(=O)c2ccccc2)o1	nt	40µM*	-15%	-7%	nt	1%
Cc1ccccc1C(=O)Nc1cccc(OCc2cc(=O)n3cccc(C)c3n2)c1	nt	-5%	nt	nt	nt	-12%
CCN(CC)C(=O)Cn1nnc(-c2ccc(C)o2)n1	4%	25µM*	-11%	16%	1%	-12%
Oc1ccc(O)c(/C(=N/Nc2ccccc2)c2ccccc2)c1	2%	6.3µM*	6%	nt	-5%	nt
C/C(=C\c1ccco1)C1C(C#N)=C(N)OC2=C1C(=O)CC(C)(C)C2 (stereo not drawn)	1%	35µM*	2%	2%	6%	-19%
O=[N+]([O-])c1ccc(S(=O)(=O)c2ccccc2)nc1	-98%	0.32µM*	-13%	nt	5%	-15%
Cc1ccccc1-n1c(C)cc(/C=N/Nc2ccc([N+](=O)[O-])cn2)c1C	12%	-27%	-6%	-6%	2%	0%
Cc1ccc(S(=O)(=O)c2nc(-c3ccco3)oc2NCC2CCCO2)cc1 (stereo not drawn)	8%	8.9µM*	4%	19%	0%	-19%
COc1ccc(OC)c(CNC(=O)Cn2nc(C)c3nn(-c4ccc(Cl)cc4)c(C)c3c2=O)c1	nt	2%	nt	nt	nt	-5%
CC1(C)CC(=O)C2=C(C1)OC(N)=C(C#N)C2c1ccoc1 (stereo not drawn)	nt	-15%	0%	-2%	4%	6%
N#Cc1cc([N+](=O)[O-])c(-n2nnc3ccccc32)c([N+](=O)[O-])c1	4%	14µM*	-1%	-14%	11%	2%
N[C@@H](Cc1cccc([N+](=O)[O-])c1)C(=O)O	5%	nt	nt	nt	nt	nt
CN(C)CCNc1oc(COc2ccc(Cl)cc2)nc1C#N	5%	28µM*	0%	5%	-8%	-1%

Source: PubChem BioAssay (National Center for Advancing Translational Sciences (NCATS))
